# Assay results as given in PubChem BioAssay (NCATS).
# Inconclusive results are not listed. Where a call stands in place of a potency, no number is given. The source made the active and inactive calls. Unless noted, calls follow the shape of the dose curve; as a rule, active = well fitted curve in the direction sought with a large enough effect; inconclusive = small, poorly fitted or top-dose-only effect, or another doubt; inactive = no such curve, though single readings can be large; an effect the other way counts as inactive or inconclusive.
# Tests used:
# [1] = Cytometric Cell-Based qHTS for Inhibitors of the mTORC1 Signaling Pathway in MEF (Tsc2-/-, p53-/-) Cells (AID 2660);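 also: Tsc2 and p53 null MEFs carrying empty vector with compound for 24 h; percent of cells above a phospho-rpS6 to PI ratio cutoff in each well; series mostly up to about 38 µM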
# Summary of the method: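 Immunofluorescence qHTS of rpS6 Ser235/236 phosphorylation: MEFs (Tsc2-/-, p53-/-) treated 24 h, 37 C, in DMEM + 10% FBS. Alexa-488 signal normalized to PI count, referenced to rapamycin (7.5 nM) and DMSO; PI cell number recorded for viability.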
# [2] = High Content Imaging Cell-Based qHTS for Inhibitors of the mTORC1 Signaling Pathway in MEF (Tsc2-/-, p53-/-) Cells (AID 2666);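 also: percent of cells scored positive for phospho-rpS6 Ser235/236 immunostaining by imaging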
# Summary of the method: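 MEF Tsc2-/- p53-/- (empty vector), DMEM/10% FBS; cpd 24 h 37 °C; PFA fix, Alexa-488 p-rpS6 S235/236 Ab, Hoechst; imaged; rapamycin-defined inhibition; % positive cells/well.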
# [3] = High Content Imaging Cell-Based qHTS for Inhibitors of the mTORC1 Signaling Pathway in MEF Cells (AID 2667);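 also: Tsc2-/- p53-/- MEFs stably re-expressing wild-type Tsc2 exposed 24 h; series mostly up to about 38 µM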
# Summary of the method: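 Read-out is the share of phospho-rpS6-positive cells per well, from Hoechst-normalized Alexa-488 Ser235/236 staining imaged on IN Cell. Cells: WT Tsc2-expressing Tsc2-/-, p53-/- MEFs exposed to compound for 24 hrs.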
# [4] = Cytometry Cell-Based qHTS for Inhibitors of the mTORC1 Signaling Pathway in MEF cells (AID 2668);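 also: Tsc2-/- p53-/- mouse embryonic fibroblasts stably re-expressing wild-type Tsc2; percent cells positive for phospho-rpS6 Ser235/236 relative to propidium iodide stain; series mostly up to about 38 µM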
# Summary of the method: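 Pathway inhibition in WT Tsc2-rescued Tsc2-/-, p53-/- MEFs is measured as the Alexa-488 phospho-rpS6 to propidium iodide intensity ratio after 24 hrs of compound at 37 degree Celsius. PI-stained cell number gives viability.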
# [5] = Validation screen for small molecules that induce DNA re-replication in MCF 10A normal breast cells (AID 463097); also: nearly all actives have a fitted effect of over 60% in size; also: potency is read from the fitted curve at half-maximal effect
# Summary of the method: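 DNA re-replication was detected as a rise in nuclei with elevated Hoechst fluorescence after a 48 hr compound exposure of MCF 10A cells at 37 C.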
# [6] = molecular target: Ubiquitin carboxyl-terminal hydrolase 2 (Homo sapiens) (UniProt O75604); experiment: qHTS Validation Assay for Inhibitors of Ubiquitin-specific Protease USP2a Using CHOP2 as the Reporter (AID 463106)
# Summary of the method: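 Fluorescence read-out at Ex 485nm/Em 531nm after 60min RT, following addition of 25nM Ub-CHOP2 plus 25nM reporter substrate to USP2 core (10nM) pretreated 30min with compound. Data normalized to NEM full inhibition; concentration-response curves fitted.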
# [7] = molecular target: DNA polymerase III PolC-type (Bacillus subtilis (strain 168)) (UniProt P13267); experiment: qHTS Validation Assay for the Inhibitors of DNA Replication in Gram-Positive Bacteria (AID 485295);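 also: reconstituted holoenzyme with PolC plus beta clamp SSB and primase; PicoGreen fluorescence of double-stranded DNA made on primed circular M13 template; series mostly up to about 57 µM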
# Summary of the method: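 Primed replication of single-stranded M13Gori by a four-protein B. subtilis holoenzyme is measured at room temperature. Double-stranded product is quantified by PicoGreen fluorescence after an EDTA stop; inhibition is scaled between DMSO and EDTA controls.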
# [8] = molecular target: Tumor susceptibility gene 101 protein (Homo sapiens) (UniProt Q99816); experiment: qHTS Validation Assay for Iinhibitors of HIV-1 Budding by Blocking the Interaction of PTAP/TSG101 (AID 485342; calls by dose curve)
# Summary of the method: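 Fluorescence anisotropy measured PTAP-Tsg101 interaction. Final concentrations were 10 uM protein domain and 50 nM labeled peptide, equilibrated 20 min at room temperature.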
# [9] = qHTS Validation Assay to Find Inhibitors of Chronic Active B-Cell Receptor Signaling (AID 485345; active = well fitted curve in the direction sought with a large enough effect in the main read-out, with a control signal flat, not every such curve was filed as active)
# Summary of the method: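 TMD8 ABC-DLBCL cells stably carrying doxycycline-inducible IkappaBalpha–green luciferase fusion plus unfused red luciferase; compounds 46 uM to 3 nM, 4 h at 37C with doxycycline. Corrected green/red luminescence ratio normalized to 10 uM MG-132 and basal cell wells; curves fitted.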
# Chain of DNA polymerase III PolC-type (Bacillus subtilis (strain 168)) (P13267 whole entry, looked up): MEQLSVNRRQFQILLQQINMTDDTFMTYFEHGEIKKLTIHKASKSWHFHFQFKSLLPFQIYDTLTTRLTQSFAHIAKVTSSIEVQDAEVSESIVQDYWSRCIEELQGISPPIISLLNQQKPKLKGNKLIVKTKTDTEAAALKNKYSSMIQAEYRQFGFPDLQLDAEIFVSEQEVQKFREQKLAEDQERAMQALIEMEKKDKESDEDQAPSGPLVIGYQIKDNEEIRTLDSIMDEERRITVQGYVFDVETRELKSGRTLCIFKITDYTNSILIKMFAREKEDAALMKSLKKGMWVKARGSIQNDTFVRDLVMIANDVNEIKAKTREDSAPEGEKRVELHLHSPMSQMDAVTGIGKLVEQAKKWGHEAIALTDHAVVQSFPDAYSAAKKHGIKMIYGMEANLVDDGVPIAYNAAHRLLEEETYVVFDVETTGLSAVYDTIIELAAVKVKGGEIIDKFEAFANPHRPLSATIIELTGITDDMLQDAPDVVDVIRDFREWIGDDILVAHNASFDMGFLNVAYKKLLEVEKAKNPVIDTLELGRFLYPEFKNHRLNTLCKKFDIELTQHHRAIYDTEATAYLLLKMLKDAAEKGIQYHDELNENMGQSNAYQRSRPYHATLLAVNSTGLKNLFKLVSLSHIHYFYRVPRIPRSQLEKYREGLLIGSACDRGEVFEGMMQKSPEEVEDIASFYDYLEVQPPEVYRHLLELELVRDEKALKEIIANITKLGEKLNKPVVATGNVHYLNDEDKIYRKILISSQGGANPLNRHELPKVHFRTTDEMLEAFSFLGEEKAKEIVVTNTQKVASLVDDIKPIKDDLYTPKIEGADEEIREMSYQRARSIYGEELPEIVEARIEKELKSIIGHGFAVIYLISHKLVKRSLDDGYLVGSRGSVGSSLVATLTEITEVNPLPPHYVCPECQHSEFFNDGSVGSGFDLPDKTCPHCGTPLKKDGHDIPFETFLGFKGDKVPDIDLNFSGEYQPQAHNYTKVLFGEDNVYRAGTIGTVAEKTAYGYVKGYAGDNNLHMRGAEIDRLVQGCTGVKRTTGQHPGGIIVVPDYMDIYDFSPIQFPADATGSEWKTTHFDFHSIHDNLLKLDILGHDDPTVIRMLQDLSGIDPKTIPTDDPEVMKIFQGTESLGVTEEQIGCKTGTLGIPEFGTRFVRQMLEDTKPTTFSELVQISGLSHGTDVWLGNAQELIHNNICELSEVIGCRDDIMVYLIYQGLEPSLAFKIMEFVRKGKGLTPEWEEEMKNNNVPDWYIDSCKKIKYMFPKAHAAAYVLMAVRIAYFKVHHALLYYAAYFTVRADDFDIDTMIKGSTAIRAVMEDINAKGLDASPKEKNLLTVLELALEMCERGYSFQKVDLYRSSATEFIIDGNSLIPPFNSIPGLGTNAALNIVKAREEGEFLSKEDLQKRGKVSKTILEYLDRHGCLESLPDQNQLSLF
# Chain of Ubiquitin carboxyl-terminal hydrolase 2 (Homo sapiens) (O75604 whole entry, looked up): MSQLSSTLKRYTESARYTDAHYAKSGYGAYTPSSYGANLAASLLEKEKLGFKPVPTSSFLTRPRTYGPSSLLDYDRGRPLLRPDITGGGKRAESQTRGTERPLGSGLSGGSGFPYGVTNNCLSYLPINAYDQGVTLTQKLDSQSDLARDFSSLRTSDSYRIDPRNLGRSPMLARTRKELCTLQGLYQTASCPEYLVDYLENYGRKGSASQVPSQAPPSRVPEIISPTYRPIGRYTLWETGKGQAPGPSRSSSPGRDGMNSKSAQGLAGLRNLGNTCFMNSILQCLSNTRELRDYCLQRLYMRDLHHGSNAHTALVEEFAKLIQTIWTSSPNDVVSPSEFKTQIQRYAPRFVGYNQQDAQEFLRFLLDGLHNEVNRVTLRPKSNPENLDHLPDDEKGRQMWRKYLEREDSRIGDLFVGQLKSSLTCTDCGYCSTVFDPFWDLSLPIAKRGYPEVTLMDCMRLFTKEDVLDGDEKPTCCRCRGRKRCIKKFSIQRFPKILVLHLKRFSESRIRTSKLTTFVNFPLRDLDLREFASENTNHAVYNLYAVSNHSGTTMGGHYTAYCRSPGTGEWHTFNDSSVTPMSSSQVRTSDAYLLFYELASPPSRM
# Chain of Tumor susceptibility gene 101 protein (Homo sapiens) (Q99816 whole entry, looked up, the tested form may be a part): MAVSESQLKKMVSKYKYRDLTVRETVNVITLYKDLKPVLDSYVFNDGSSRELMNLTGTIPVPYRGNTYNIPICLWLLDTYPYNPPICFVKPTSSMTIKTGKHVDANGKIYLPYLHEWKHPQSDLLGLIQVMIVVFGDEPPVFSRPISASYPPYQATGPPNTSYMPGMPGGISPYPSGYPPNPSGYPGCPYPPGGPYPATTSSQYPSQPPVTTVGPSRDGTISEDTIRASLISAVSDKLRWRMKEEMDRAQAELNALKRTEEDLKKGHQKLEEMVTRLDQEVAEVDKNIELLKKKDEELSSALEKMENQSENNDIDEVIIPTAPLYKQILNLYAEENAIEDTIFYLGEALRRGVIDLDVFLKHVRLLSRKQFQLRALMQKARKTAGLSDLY
SMILES,outcome [1],Potency [2],Potency [3],Potency [4],Potency [5],Potency [6],Potency [7],outcome [8],outcome [9]
O=C(OCCN1CCOCC1)C1(c2ccccc2)CCCCC1,inactive,inactive,inactive,inactive,inactive,inactive,inactive,inactive,inactive
COc1cc2c(CCNC(C)=O)c[nH]c2cc1O,inactive,inactive,inactive,inactive,inactive,inactive,inactive,inactive,inactive
N[C@H](C(=O)O)[C@H](O)C(=O)O,inactive,inactive,inactive,inactive,inactive,inactive,inactive,inactive,inactive
O=C(O)/C=C/c1ccc(O)c(O)c1,inactive,inactive,inactive,inactive,inactive,inactive,inactive,inactive,inactive
O=C(O)c1ccccc1Nc1ccccc1,inactive,inactive,inactive,inactive,inactive,inactive,inactive,inactive,inactive
NCCCCN=C(N)N,inactive,inactive,inactive,inactive,inactive,inactive,inactive,inactive,inactive
CC1CCN(CC[C@H]2CCCN2S(=O)(=O)c2cccc(O)c2)CC1,inactive,inactive,inactive,inactive,inactive,inactive,inactive,inactive,inactive
CCCCCCCCCC[Si](C)(C)CCC(=O)NC(Cc1ccc(C)cc1)c1ccccc1 (configuration not stated),inactive,inactive,inactive,inactive,inactive,inactive,inactive,inactive,inactive
CC(N)=O,inactive,inactive,inactive,inactive,inactive,inactive,inactive,inactive,inactive
O=C(O)C1CN(CCCP(=O)(O)O)CCN1 (configuration not stated),inactive,inactive,inactive,inactive,inactive,inactive,inactive,inactive,inactive
COCc1nc2c([nH]1)c(=O)n(C)c(=O)n2CC(C)C,inactive,inactive,inactive,inactive,inactive,inactive,inactive,inactive,inactive
N=S(=O)(O)Cc1noc2ccccc12,inactive,inactive,inactive,inactive,inactive,inactive,inactive,inactive,inactive
CNC(=O)c1cc2c(cn1)[nH]c1ccccc12,inactive,inactive,inactive,inactive,inactive,inactive,inactive,inactive,inactive
Cn1cc(C(F)(F)F)nc1-c1ccc(OCC(O)CNCCOc2ccc(O)c(C(N)=O)c2)cc1 (configuration not stated),inactive,inactive,inactive,inactive,inactive,inactive,inactive,inactive,inactive
CCC(=O)N1CCN(C(=O)c2ccccc2)CC1,inactive,inactive,inactive,inactive,inactive,inactive,inactive,inactive,inactive
NC1(C(=O)O)CCCCC1,inactive,inactive,inactive,inactive,inactive,inactive,inactive,inactive,inactive
O=C(O)c1cccnc1C(=O)O,inactive,inactive,inactive,inactive,inactive,inactive,inactive,inactive,inactive
NC1(C(=O)O)CCc2cc(C(=O)O)ccc21 (configuration not stated),inactive,inactive,inactive,inactive,inactive,inactive,inactive,inactive,inactive
NC1(C(=O)O)CC1,inactive,inactive,inactive,inactive,inactive,inactive,inactive,inactive,inactive
CC(=O)O[C@H]1CC2(C)[C@@H](C[C@@H](O)[C@H]3[C@@]4(C)CC[C@@H](O)[C@@H](C)[C@@H]4CC[C@@]32C)C1=C(CCC=C(C)C)C(=O)O (some centres not stated),inactive,inactive,inactive,inactive,inactive,inactive,inactive,inactive,inactive
Nc1ncnc2c1ncn2C1CCCC1,inactive,inactive,inactive,inactive,inactive,inactive,inactive,inactive,inactive
Oc1cc2c(cc1O)C(c1ccccc1)CNCC2 (configuration not stated),inactive,inactive,inactive,inactive,inactive,inactive,inactive,inactive,inactive
C#CC(N)CCC(=O)O (configuration not stated),inactive,inactive,inactive,inactive,inactive,inactive,inactive,inactive,inactive
NC(=O)CNCCC(c1ccccc1)c1ccccc1,inactive,inactive,inactive,inactive,inactive,,inactive,inactive,inactive
c1ccc(C2CN3CCSC3=N2)cc1 (configuration not stated),inactive,inactive,inactive,inactive,inactive,inactive,inactive,,inactive
N=C(N)SCCN,inactive,inactive,inactive,inactive,inactive,,inactive,inactive,
O=c1[nH]c(=O)c2nc3ccccc3nc2[nH]1,inactive,inactive,inactive,inactive,inactive,inactive,inactive,,inactive
CC(C)C[C@H](NC(=O)C1OC1C(=O)O)C(=O)NCCCCN=C(N)N (some centres not stated),inactive,inactive,inactive,inactive,inactive,,inactive,inactive,inactive

SMILES,outcome [1],Potency [2],Potency [3],Potency [4],Potency [5],Potency [6],Potency [7],outcome [8],outcome [9]
NC/C=C\C(=O)O,inactive,inactive,inactive,inactive,inactive,,inactive,inactive,inactive
CCCc1c(OCCCOc2ccc(OCC(=O)O)cc2)ccc(C(C)=O)c1O,inactive,inactive,inactive,inactive,inactive,inactive,inactive,,inactive
CC(N)(Cc1ccc(O)c(O)c1)C(=O)O (configuration not stated),inactive,inactive,inactive,inactive,inactive,inactive,inactive,,inactive
N=C(N)SCCc1cnc[nH]1,inactive,inactive,inactive,inactive,inactive,,inactive,inactive,inactive
NC(=O)c1ccccc1,inactive,inactive,inactive,inactive,inactive,inactive,inactive,inactive,inactive
N[C@H]1CONC1=O,inactive,inactive,inactive,inactive,inactive,inactive,inactive,inactive,inactive
O=c1[nH]ccc2c(O)cccc12,inactive,inactive,inactive,inactive,inactive,inactive,inactive,inactive,inactive
Oc1cc(O)c2c(c1)O[C@H](c1ccc(O)c(O)c1)[C@@H](O)C2,inactive,inactive,inactive,inactive,inactive,inactive,inactive,inactive,inactive
O=[N+]([O-])c1cccc2cn[nH]c12,inactive,inactive,inactive,inactive,inactive,,inactive,inactive,inactive
CCN1C(=O)C=CC1=O,inactive,inactive,inactive,inactive,20 µM (active),,inactive,inactive,inactive
N#C/C(=C\c1ccc(O)c(O)c1)C(=O)NCCCNC(=O)/C(C#N)=C/c1ccc(O)c(O)c1,inactive,inactive,inactive,inactive,inactive,inactive,,inactive,
Cn1cc(C(=O)OCC2CCN(CCNS(C)(=O)=O)CC2)c2ccccc21,inactive,inactive,inactive,inactive,inactive,inactive,inactive,,inactive
[Li+],inactive,inactive,inactive,inactive,inactive,inactive,inactive,inactive,inactive
OC[C@H]1O[C@@H](n2cnc3cncnc32)[C@H](O)[C@@H]1O,inactive,inactive,inactive,inactive,inactive,,inactive,inactive,inactive
NCCS(=O)O,inactive,inactive,inactive,inactive,inactive,inactive,inactive,inactive,inactive
Cc1nc(N=Nc2ccc(C(=O)O)cc2)c(COP(=O)(O)O)c(C=O)c1O,inactive,inactive,inactive,inactive,inactive,inactive,inactive,,inactive
N[C@@H](Cc1c[nH]c2ccccc12)C(=O)O,inactive,inactive,inactive,inactive,inactive,inactive,inactive,,inactive
C=C(C)C1CC=C(C(=O)O)CC1 (configuration not stated),inactive,inactive,inactive,inactive,inactive,inactive,inactive,inactive,inactive
N[C@@H](CCC(=O)N[C@H](CSN=O)C(=O)NCC(=O)O)C(=O)O,inactive,inactive,inactive,inactive,inactive,inactive,inactive,inactive,inactive
CC[C@H](NC(=O)c1c(C)c(-c2ccccc2)nc2ccccc12)c1ccccc1,inactive,inactive,inactive,inactive,inactive,inactive,inactive,inactive,inactive
NC(N)=NC(N)=Nc1cccc(Cl)c1,inactive,inactive,inactive,inactive,inactive,inactive,inactive,inactive,inactive
N[C@@H](CS(=O)O)C(=O)O,inactive,inactive,inactive,inactive,inactive,,inactive,inactive,inactive
CNCCNS(=O)(=O)c1cccc2cnccc12,inactive,inactive,inactive,inactive,inactive,,inactive,inactive,
Oc1ccc(Cn2cc[nH]c2=S)cc1,inactive,inactive,inactive,inactive,inactive,inactive,inactive,inactive,inactive
NC1CONC1=O (configuration not stated),inactive,inactive,inactive,inactive,inactive,inactive,inactive,,inactive
CC(=O)N[C@@H](Cc1c[nH]c2ccccc12)C(=O)OCc1cc(C(F)(F)F)cc(C(F)(F)F)c1,inactive,inactive,inactive,inactive,inactive,inactive,inactive,,inactive
c1ccc2nc(C3=NCCN3)ccc2c1,inactive,inactive,inactive,inactive,inactive,inactive,inactive,inactive,inactive
